According to ChEMBL document CHEMBL1157539, “Thousands of chemical starting points for antimalarial lead identification” (Nature, 2010):

Tests used:
Type in all cases: functional
Plasmodium falciparum [1] = assay: GSK_TCMDC: Inhibition of Plasmodium falciparum 3D7 in whole red blood cells, using parasite LDH activity as an index of growth. Test compounds present at 2uM
Plasmodium falciparum [2] = assay: GSK_TCMDC: Inhibition of Plasmodium falciparum Dd2 in whole red blood cells, using parasite LDH activity as an index of growth. Test compounds present at 2uM
HepG2 = assay: GSK_TCMDC: Percent inhibition of human HepG2 cell line. Test compounds present at 10uM.

| SMILES | Inhibition (Plasmodium falciparum [1]) [%] | Inhibition (Plasmodium falciparum [2]) [%] | Inhibition (HepG2) [%] |
| --- | --- | --- | --- |
| Br.CCOC(=O)c1c(CNc2ccncc2)n(C)c2cc(Br)c(OC(C)=O)cc12 | 96 | 93 | 0 |
| CS(=O)(=O)c1ccc(CNCc2cccc(-c3cccc(-c4nc5cc(C(F)(F)F)ccc5[nH]4)c3)c2)cc1.O=C(O)C(F)(F)F | 100 | 96 | 5 |
| CCN(CC)CCOC(=O)c1ccc(NC(=O)c2cc(-c3ccc(C)cc3)nc3ccccc23)cc1.Cl | 97 | 12 | 22 |
| CN(C)c1ccc(C2c3[nH]cnc3CCN2C(=O)Nc2cccc([N+](=O)[O-])c2)cc1 (centres undefined) | 98 | 15 | 0 |
| O=C(Nc1cccc(-c2cc(-c3c(Cl)cccc3Cl)no2)c1)c1cnc2ccccc2c1 | 87 | 34 | 0 |
| O=C(NCc1ccc(C(=O)NC2CCCCC2)cc1)c1ccc(O)c(-c2ccc(Cl)c(Cl)c2)c1 | 93 | 0 | 5 |
| O=C(NC(=O)c1ccccc1)NC1CCN(c2ccnc3cc(Cl)ccc23)C1.O=C(O)C(F)(F)F (centres undefined) | 100 | 99 | 32 |
| O=C(Nc1ccc(Cl)cc1C(=O)Nc1ccncc1)c1ccc(Cl)cc1Cl | 99 | 75 | 8 |
| O=C(NC1CCN(Cc2ccccc2)CC1)c1cc(-c2cccnc2)nc2ccc(Cl)cc12 | 97 | 26 | 0 |
| O=C(Nc1ccc([N+](=O)[O-])cc1)Nc1nc2ccc(Cl)cc2s1 | 92 | 33 | 63 |
| O=C(Nc1ccc(Br)cc1)c1cc(Br)ccc1NS(=O)(=O)c1cc(C(F)(F)F)cc(C(F)(F)F)c1 | 85 | 67 | 68 |
| CN(C)CCOc1cc(NC(=O)Nc2ccc3c(c2)CCCC3=O)ccc1I | 94 | 31 | 29 |
| CON(C)C(=O)[C@@H](CCCCNC(=O)OCc1ccccc1)NC(=O)OC(C)(C)C | 98 | 0 | 5 |
| O=C(Nc1ccc(-c2cccc(-c3nc4cc(C(F)(F)F)ccc4[nH]3)c2)cc1)Nc1ccc(F)c(F)c1F | 99 | 85 | 58 |
| COCCNCc1nc(-c2ccc3c(Nc4ccc(F)c(O)c4)ccnc3c2)cs1 | 100 | 99 | 0 |
| Cc1cccc2nc(-c3cccc(-c4cccc(NC(=O)c5csnn5)c4)c3)[nH]c12 | 98 | 49 | 10 |
| COc1cc2nc(N(C)Cc3cc4c(Cl)cccc4s3)nc(N)c2cc1OC.Cl | 90 | 27 | 32 |
| CCCc1cc(Cc2cnc(N)nc2N)cc(OCCCCCC(=O)O)c1OC.Cl | 95 | 2 | 8 |
| Nc1ccc2nc(C=Cc3ccccc3)[nH]c2c1 | 92 | 89 | 7 |
| CC(NC(C)c1cccc(Cl)c1)C(=O)Nc1cc(C(F)(F)F)ccc1N1CCOCC1 (centres undefined) | 89 | 33 | 30 |
| Cn1nc2ccc3ccccc3c2nc1=N.I | 91 | 85 | 100 |
| COc1ccccc1N=C1SC(=Cc2cn(CC(=O)N3CCCc4ccccc43)c3ccccc23)C(=O)N1C1CCCCC1 | 100 | 99 | 10 |
| N#Cc1cccc(CNC(=O)c2cccc(Nc3ccnc4ccc(F)cc34)c2)c1.O=C(O)C(F)(F)F | 87 | 26 | 0 |
| COc1cc(F)c2ncc(Cl)c(C(O)CN3CCC(NC(=O)c4ccc5c(n4)NC(=O)CO5)CC3)c2c1.Cl (centres undefined) | 100 | 100 | 22 |
| COc1cc2nc(N3CCC(CNC(=O)c4cccc5cc[nH]c45)CC3)nc(N)c2cc1OC | 98 | 24 | 33 |
| O=C(O)C[C@H](NC(=O)c1cc(-c2ccc3c(c2)OCO3)no1)C(=O)O.O=C(O)C[C@H](NC(=O)c1conc1-c1ccc2c(c1)OCO2)C(=O)O | 98 | 0 | 0 |
| O=C(Nc1cccc(-c2ccc(CN3CCC(O)CC3)cc2)c1)c1ccc(Cl)cc1.O=C(O)C(F)(F)F | 95 | 8 | 46 |
| Cc1cccc2nc(-c3ccc(-c4ccc(CN5CCC(C(N)=O)CC5)cc4)s3)[nH]c12.O=C(O)C(F)(F)F | 97 | 51 | 4 |
